According to PubChem BioAssay (NCI):
This is part of a sample that, as a whole, favours compounds with a hit. Of some 79,000 tested, about 15% had one in any assay. Calls of active or inactive are those of the source. Cut-off read from the data, not from the text of the source: active = growth inhibition above about 70%; inactive = the rest.

Assays:
[1] = NCI Yeast Anticancer Drug Screen. Data for the rad52 strain (AID 147);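 note: 0% = growth of vehicle-treated control cultures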; details: S. cerevisiae rad52 mutant growth inhibition, stronger effect = higher value
How it was run: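 Yeast strain carrying a DNA damage repair alteration was exposed to test compounds. Growth inhibition was measured relative to vehicle-treated controls.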

[2] = NCI Yeast Anticancer Drug Screen. Data for the wt1 strain (AID 149);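 note: 0% = growth of vehicle-treated wt1 cultures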; details: S. cerevisiae wt1 strain (SPY 50644) growth inhibition, stronger effect = higher value
How it was run: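 Compounds are added to wt1 yeast cultures. Growth is then measured. Inhibition is expressed relative to vehicle-treated controls.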

[3] = NCI Yeast Anticancer Drug Screen. Data for the rad50EPP+ strain (AID 151);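 note: 0% = growth of vehicle-treated control cultures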; details: S. cerevisiae rad50 mutant strain, stronger effect = higher value
How it was run: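 Yeast strain carrying rad50 alteration (rad50EPP+) exposed to compounds; growth inhibition measured relative to vehicle-treated controls.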

[4] = NCI Yeast Anticancer Drug Screen. Data for the rad50 strain (AID 155);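 note: 0% = growth of vehicle-only cultures of the same strain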; details: S. cerevisiae rad50 strain growth inhibition, stronger effect = higher value
How it was run: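 Inhibition values express reduced yeast growth in compound-treated cultures relative to vehicle-treated controls.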

[5] = NCI Yeast Anticancer Drug Screen. Data for the mec2-1 strain (AID 157); details: S. cerevisiae mec2-1 strain, stronger effect = higher value
How it was run: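 mec2-1 yeast strain, carrying an alteration in DNA damage repair or cell cycle control, was exposed to compounds; growth inhibition was measured relative to vehicle-treated controls.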

[6] = NCI Yeast Anticancer Drug Screen. Data for the rad14 strain (AID 159);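 note: 0% = growth of vehicle-treated control cultures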; details: S. cerevisiae rad14 strain growth inhibition, stronger effect = higher value
How it was run: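 A mutant yeast strain defective in DNA damage repair is treated with compound; inhibition of its growth is scored against untreated, vehicle-exposed cultures.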

[7] = NCI Yeast Anticancer Drug Screen. Data for the sgs1 mgt1 strain (AID 161);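 note: 0% = growth of cultures given vehicle only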; details: S. cerevisiae sgs1 mgt1 strain, stronger effect = higher value
How it was run: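 Growth of a repair-deficient yeast mutant was monitored after compound treatment and expressed as inhibition relative to vehicle-treated cultures.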

[8] = NCI Yeast Anticancer Drug Screen. Data for the CLN2oe strain (AID 163);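 note: 0% = growth of vehicle-only control cultures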; details: S. cerevisiae CLN2oe strain, stronger effect = higher value
How it was run: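 Yeast cells carrying a defined cell-cycle control alteration were exposed to test compounds. Growth inhibition was scored against vehicle-treated control cultures.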

[9] = NCI Yeast Anticancer Drug Screen. Data for the cln2 rad14 strain (AID 165);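 note: 0% = growth equal to vehicle treated cultures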; details: S. cerevisiae cln2 rad14 strain, stronger effect = higher value
How it was run: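 Yeast carrying cln2 and rad14 alterations (cell cycle control and DNA damage repair) were exposed to compounds. Growth inhibition was measured against vehicle-treated controls.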

[10] = NCI Yeast Anticancer Drug Screen. Data for the bub3 strain (AID 167); details: S. cerevisiae bub3 mutant strain, stronger effect = higher value
How it was run: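 Steps: expose the mutant yeast strain to compound; grow alongside vehicle-treated cultures; measure growth; express inhibition against the vehicle cultures.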

[11] = NCI Yeast Anticancer Drug Screen. Data for the wt2 strain (AID 169);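 note: 0% = growth of vehicle-treated yeast cultures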; details: S. cerevisiae wt2 strain growth inhibition, stronger effect = higher value
How it was run: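 Yeast cells were exposed to test compounds, and growth inhibition was measured relative to vehicle-treated controls.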

[12] = NCI Yeast Anticancer Drug Screen. Data for the mlh1 strain (AID 171);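 note: 0% = growth of vehicle-treated control cultures of the same strain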; details: S. cerevisiae mlh1 strain growth inhibition, stronger effect = higher value
How it was run: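 Yeast carrying a defined genetic alteration in DNA damage repair or cell cycle control were exposed to test compounds. Growth inhibition was measured relative to vehicle-treated controls.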

[13] = NCI Yeast Anticancer Drug Screen. Data for the sgs1 strain (AID 173);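 note: 0% = growth of vehicle-only control cultures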; details: S. cerevisiae sgs1 mutant, stronger effect = higher value
How it was run: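 Yeast mutant strains carrying defined defects in DNA damage repair or cell cycle control were exposed to test compounds. Growth inhibition was scored against vehicle-treated controls.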

[14] = NCI Yeast Anticancer Drug Screen. Data for the mlh1 rad18 strain (AID 175); details: S. cerevisiae mlh1 rad18 strain growth inhibition, stronger effect = higher value
How it was run: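 Growth inhibition of the yeast strain was measured after compound exposure and expressed relative to vehicle-treated controls. The strain carries defined defects in DNA damage repair.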

[15] = NCI Yeast Anticancer Drug Screen. Data for the rad18 strain (AID 177); details: S. cerevisiae rad18 mutant growth inhibition, stronger effect = higher value
How it was run: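 Yeast carrying a defined DNA damage repair alteration were exposed to compounds. Growth inhibition was expressed relative to vehicle-treated controls.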

[16] = at 5.0 µM (retest, dose inferred, filed as 0.5)
[17] = at 50.0 µM (retest, dose inferred, filed as 5.0)

Measured: growth inhibition

Cc1ccc(S(=O)(=O)N(C)c2ccc(Cl)cc2C2=NCCc3ccccc32)cc1
inactive: [1]; at 1.2 µM 2% | [1]; at 3.7 µM -8% | [1]; at 11.0 µM -6% | [1]; at 33.0 µM 3% | [2]; at 1.2 µM -2% | [2]; at 3.7 µM -19% | [2]; at 11.0 µM -12% | [2]; at 33.0 µM -6% | [3]; at 1.2 µM -8% | [3]; at 3.7 µM -9% | [3]; at 11.0 µM -14% | [3]; at 33.0 µM -9% | [3]; at 100.0 µM -8% | [4]; at 1.2 µM 0% | [4]; at 3.7 µM 5% | [4]; [16] 47% | [4]; at 11.0 µM 11% | [4]; at 33.0 µM 3% | [4]; [17] 56% | [5]; at 1.2 µM -7% | [5]; at 3.7 µM -26% | [5]; [16] 39% | [5]; at 11.0 µM -18% | [5]; at 33.0 µM -3% | [5]; [17] 61% | [6]; at 1.2 µM -23% | [6]; at 3.7 µM -40% | [6]; at 11.0 µM -28% | [6]; at 33.0 µM -15% | [7]; [16] 7% | [8]; at 1.2 µM 15% | [8]; at 3.7 µM 2% | [8]; at 11.0 µM 18% | [8]; at 33.0 µM 9% | [9]; [16] 51% | [10]; at 1.2 µM -16% | [10]; at 3.7 µM -9% | [10]; [16] 52% | [10]; at 11.0 µM 1% | [10]; at 33.0 µM 7% | [11]; at 1.2 µM -25% | [11]; at 3.7 µM -40% | [11]; at 11.0 µM -19% | [11]; at 33.0 µM 6% | [12]; at 1.2 µM -21% | [12]; at 3.7 µM -21% | [12]; at 11.0 µM -17% | [12]; at 33.0 µM 14% | [13]; at 1.2 µM -15% | [13]; at 3.7 µM -20% | [13]; at 11.0 µM -11% | [13]; at 33.0 µM 6% | [14]; [16] 45% | [14]; [17] 55% | [15]; at 1.2 µM -13% | [15]; at 3.7 µM -12% | [15]; at 11.0 µM -18% | [15]; at 33.0 µM -11%
active: [1]; at 100.0 µM 95% | [2]; at 100.0 µM 95% | [4]; at 50.0 µM 89% | [4]; at 100.0 µM 94% | [5]; at 50.0 µM 91.7% | [5]; at 100.0 µM 95% | [6]; at 100.0 µM 94% | [7]; [17] 94% | [7]; at 50.0 µM 93.1% | [8]; at 100.0 µM 96% | [9]; [17] 98% | [9]; at 50.0 µM 90% | [10]; [17] 95% | [10]; at 50.0 µM 91.6% | [10]; at 100.0 µM 95% | [11]; at 100.0 µM 94% | [12]; at 100.0 µM 96% | [13]; at 100.0 µM 93% | [14]; at 50.0 µM 90.4% | [15]; at 100.0 µM 94%

CCC(=O)N(c1ccccc1)C(C)CN1CCC(O)(c2cccc(C(F)(F)F)c2)CC1 (stereo unspecified)
active: [1]; at 100.0 µM 83% | [4]; at 100.0 µM 76% | [6]; at 100.0 µM 97% | [8]; at 100.0 µM 73% | [10]; at 100.0 µM 89% | [11]; at 100.0 µM 96% | [12]; at 100.0 µM 91%
inactive: [1]; at 1.2 µM 0% | [1]; at 3.7 µM 4% | [1]; at 11.0 µM 13% | [1]; at 33.0 µM 27% | [2]; at 1.2 µM 2% | [2]; at 3.7 µM 6% | [2]; at 11.0 µM 11% | [2]; at 33.0 µM 22% | [2]; at 100.0 µM 46% | [3]; at 1.2 µM -3% | [3]; at 3.7 µM -3% | [3]; at 11.0 µM -1% | [3]; at 33.0 µM -2% | [3]; at 100.0 µM -1% | [4]; at 1.2 µM -2% | [4]; at 3.7 µM -7% | [4]; [16] 21% | [4]; at 11.0 µM 3% | [4]; at 33.0 µM 26% | [4]; [17] 4% | [4]; at 50.0 µM 62.3% | [5]; at 1.2 µM 0% | [5]; at 3.7 µM 7% | [5]; [16] -2% | [5]; at 11.0 µM 17% | [5]; at 33.0 µM 23% | [5]; [17] 10% | [5]; at 50.0 µM 10.2% | [5]; at 100.0 µM 57% | [6]; at 1.2 µM 6% | [6]; at 3.7 µM 18% | [6]; at 11.0 µM 48% | [6]; at 33.0 µM 68% | [7]; [16] -4% | [7]; [17] 41% | [7]; at 50.0 µM 68.2% | [8]; at 1.2 µM 2% | [8]; at 3.7 µM 1% | [8]; at 11.0 µM 13% | [8]; at 33.0 µM 41% | [9]; [16] 7% | [9]; [17] 43% | [9]; at 50.0 µM 18.6% | [10]; at 1.2 µM 1% | [10]; at 3.7 µM 3% | [10]; [16] 4% | [10]; at 11.0 µM 17% | [10]; at 33.0 µM 49% | [10]; [17] 51% | [10]; at 50.0 µM 65.2% | [11]; at 1.2 µM 0% | [11]; at 3.7 µM 5% | [11]; at 11.0 µM 16% | [11]; at 33.0 µM 44% | [12]; at 1.2 µM 2% | [12]; at 3.7 µM 6% | [12]; at 11.0 µM 17% | [12]; at 33.0 µM 44% | [14]; [16] -3% | [14]; [17] 37% | [14]; at 50.0 µM 38.9% | [15]; at 1.2 µM 3% | [15]; at 3.7 µM 9% | [15]; at 11.0 µM 25% | [15]; at 33.0 µM 31% | [15]; at 100.0 µM 69%
